From PubChem
uPA generation = qHTS for Inhibitors of Cell Surface uPA Generation | Potency, µM (doses to about 38.3 µM), for inactives: top-dose activity change, negative = inhibition, actives largely listed as inhibitors | 330,000 compounds, 0.31% hits | cell surface uPA generation assay, qHTS; active means well fitted inhibition curve with a large enough effect; inconclusive means small, poorly fitted or top-dose-only effect; inactive means no such curve, though single readings can be large or run the other way; tested in mouse RAW 264.7 cells; further: potency means the concentration at half of the fitted maximal effect; nearly all actives have a fitted effect of over 55% in size
HT1080NT lethal = qHTS for induction of synthetic lethality in tumor cells producing 2HG: qHTS for the HT-1080-NT fibrosarcoma cell line | 360,000 compounds, 1.6% hits | Potency, µM (top dose mostly 46.1 µM), inactives show at the highest dose activity, negative = less viability, hits mostly cytotoxic | HT-1080-NT fibrosarcoma viability, CellTiter-Glo ATP luminescence, 48 h;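 further: NT is the 2HG producing partner of a matched IDH1 knockdown line; potency means the concentration at half of the fitted maximal effect; 0% = DMSO-treated cells and -100% = media-only wells without cells; nearly all actives have a fitted effect of over 55% in size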
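HT-1080-NT; 750 cells/well; 5% FBS RPMI; 48 h compound, 37 degrees C; CellTiter-Glo luminescence; curve fitting and curve-class assignment.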
DT40 TDP1 CPT = qHTS for Inhibitors of human tyrosyl-DNA phosphodiesterase 1 (TDP1): qHTS in cells in presence of CPT. AID 686979, 2013. Potency, µM (top dose mostly 46.2 µM), inactives show at the top dose activity change, negative = growth inhibition, usual class: inhibitors. chicken DT40 Tdp1-/-;hTDP1 cells + 20 nM CPT, ATP luminescence, 48 h. 420,000 compounds, 12% hits; further: potency means the concentration at half of the fitted maximal effect; nearly all actives have a fitted effect of over 55% in size
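Chicken DT40 Tdp1-/- cells complemented with human TDP1, 400 cells/well, exposed to compounds plus 20 nM camptothecin for at least 48 h at 37 C; viability read as ATP content by CellTiter-Glo luminescence.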
DT40 TDP1 no CPT = qHTS for Inhibitors of human tyrosyl-DNA phosphodiesterase 1 (TDP1): qHTS in cells in absence of CPT; Potency, µM (highest dose often 46.2 µM), for inactives: at the highest dose activity change, negative = growth inhibition, hits mostly inhibitors; 420,000 compounds, 15% hits; AID 686978, 2013; DT40 Tdp1-/- hTDP1 cells, no CPT, ATP luminescence, 48 h; further: potency means the concentration at half of the fitted maximal effect; nearly all actives have a fitted effect of over 55% in size
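Growth kinetics read by CellTiter-Glo luminescence after ≥48 hr at 37 °C. Cells: DT40 Tdp1-/- stably carrying human TDP1, 400 per well, compound exposure in the absence of CPT (DMSO vehicle).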
IL1B secr inh = qHTS for Inhibitors of Inflammasome Signaling: IL-1-beta AlphaLISA Primary Screen. THP-1 LPS/ATP IL-1B secretion, AlphaLISA, 16 h; hits give low values. activity change, % at 57.5 µM. 360,000 compounds, 4.7% hits. AID 743279, 2014; in the data active means activity change below about -50%; inconclusive means mostly about -30% to -49%
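THP-1 cells pretreated 1 hr with compounds (up to 57.5 uM final), then stimulated with LPS (250 ng/mL final) plus ATP (1.25 mM final); secreted IL-1B measured by AlphaLISA after 16 hr, decreased signal indicating inhibition.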
HT1080 IDH1KD tx = qHTS for induction of synthetic lethality in tumor cells producing 2HG: qHTS for the HT-1080-IDH1KD cell line. Potency, µM (highest dose often 46.1 µM), for inactives: at the highest dose activity, negative = toxicity, usual class: cytotoxic. HT-1080 IDH1 knockdown viability, ATP luminescence, 48 h. AID 686971, 2013. 360,000 compounds, 2% hits;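 further: potency means the concentration at half of the fitted maximal effect; 0% = DMSO wells and -100% = cell-free medium wells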
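% activity derives from luminescence (CellTiter-Glo), normalised to DMSO and no-cell wells. HT-1080-IDH1KD cells, 750/well, had 48 h compound exposure at 37 °C.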
Numbers without * were called inactive; ? = inconclusive; . = no result shown; [ ] = another dose, or the depositor's remark. Compounds with a hit are over-represented: about 19% of the library has one in this group of screens. Unless noted, the call rests on the fitted dose curve; in most records, active means well fitted curve in the direction sought with a large enough effect; inconclusive means small, poorly fitted or top-dose-only effect, or another doubt; inactive means no such curve, though single readings can be large; an effect the other way counts as inactive or inconclusive. Unless noted, on the % scale 0 is the no-effect control and ±100 the full control effect.

SMILES | uPA generation | HT1080NT lethal | DT40 TDP1 CPT | DT40 TDP1 no CPT | IL1B secr inh | HT1080 IDH1KD tx
O=C(/C=C/c1ccc(S(=O)(=O)N2CCOCC2)cc1)NCc1ccccc1Cl | -4.8% | -5.0% | ? | ? | 0.0 | -11.6%
COc1cccc(-c2cnc3c(NC(C)=O)cc(-c4ccc(C(=O)NC5CC5)cc4)cn23)c1 | . | 18.4µM* | ? | 13µM* | ? | 20.6µM*
COC(=O)c1ccccc1NC(=O)NC1CCC(C)CC1 (stereo not drawn) | -20.7% | 9.8% | -4.3% | 18.4µM* | ? | 9.4%
COC(=O)N1CCC2(CCCN(Cc3nccs3)C2)CC1 | . | . | 6.6% | -12.0% | . | .
CCN(CC)C(=O)CSc1nnc([C@@H](N)C(C)C)o1 | 9.2% | -3.9% | 5.9% | -1.6% | 5.4 | 0.4%
O=C(CCl)Nc1c(C(=O)Nc2ccc3c(c2)OCCO3)oc2ccccc12 | -18.0% | ? | 5.17µM* | 10.3µM* | -98.6* | ?
Cc1ccccc1CN1C(=O)[C@H]2Cc3c([nH]c4ccccc34)C(C)(C)N2C1=O | 20.4% | . | . | . | . | .
CCN(CC)CCNC1=NCCn2c1cc1cc(OC)ccc12 | 3.6% | ? | 20.6µM* | ? | -76.4* | ?
CCCCN(C(=O)c1ccc2c(c1)S(=O)(=O)N=C1CCCCCN12)c1c(N)n(CCCC)c(=O)[nH]c1=O | -1.0% | 4.2% | 6.5% | -13.9% | 5.0 | 3.6%
COc1ccc(N(CC(=O)Nc2ccc(OC)c(Cl)c2)S(=O)(=O)c2c(C)noc2C)cc1 | -4.4% | -17.3% | 20.6µM* | 20.6µM* | 0.8 | -20.6%
C1CN(c2nc(N3CCOCC3)nc(N3CCOCC3)n2)CCO1 | 2.3% | 4.7% | -13.7% | 32.2% | 12.0 | 6.9%
Cc1cc2ccccc2c[n+]1CC(=O)c1ccc(F)cc1 | . | . | ? | 12.6µM* | . | .
CCOC(=O)C1=C(COC(=O)c2ccco2)NC(=O)NC1CC (stereo not drawn) | 1.9% | 8.3% | -3.2% | -4.2% | 24.0 | 0.0%
COc1ccc(N(C(=O)c2snc(C(N)=O)c2N)C(C(=O)NC2CCCC2)c2ccco2)cc1 (stereo not drawn) | -0.9% | -4.5% | 2.8% | ? | -15.0 | -9.3%
CCCCc1nn2c(=O)cc(COC(=O)C3CCCCC3)nc2s1 | . | . | -25.0% | -16.0% | . | .
O=Cc1cc([N+](=O)[O-])ccc1N1CCN(Cc2ccc3c(c2)OCO3)CC1 | -5.8% | -0.8% | -5.4% | ? | -63.8* | -9.9%
CNc1ccc(C=C2C=Cc3ccccc32)cc1 | -3.8% | -1.7% | 2.0% | -27.6% | -72.8* | -0.3%
S=C(c1ccc(-c2cc(Cl)ccc2Cl)o1)N1CCCCC1 | 7.6% | 3.1% | ? | ? | 0.4 | 2.3%
COc1cccc(/C=N/NC(=O)Cn2cnc3c2c(=O)n(C)c(=O)n3C)c1 | 3.6% | 16.8% | 29.1µM* | ? | 16.7 | 7.0%
COc1ccccc1Cn1cc(C(=O)c2ccc(Cl)cc2)c(=O)c2ccccc21 | . | . | 23.1µM* | 14.6µM* | . | .
COc1cc2c(cc1OC)C(c1c(-c3c(Cl)cccc3Cl)noc1C)=NCC2 | . | -20.7% | 23.1µM* | 10.3µM* | 9.4 | ?
O=C(/C=C/c1ccc(O)cc1)c1ccccc1 | -10.3% | -4.2% | -24.7% | ? | ? | -5.0%
COc1ccc(/C=N/NC(=S)NCCc2ccccc2)cc1 | 2.1% | -15.0% | 18.4µM* | 25.9µM* | 24.3 | -6.0%
Cc1cc(C(=O)N/N=C/c2c(C)n(C)c3ccccc23)n[nH]1 | 5.5% | -3.2% | 18.8% | ? | -13.4 | 8.5%
CC1CCN(C(=O)c2cc3nc(-c4ccccc4)cc(-c4ccccc4)n3n2)CC1 | . | -5.2% | 16.4µM* | 29.1µM* | -55.2* | 1.0%
SMILES | uPA generation | HT1080NT lethal | DT40 TDP1 CPT | DT40 TDP1 no CPT | IL1B secr inh | HT1080 IDH1KD tx
COc1ccc(OC)c(NC(=O)c2nc(S(=O)(=O)Cc3ccccc3)ncc2Cl)c1 | 8.4% | 4.61µM* | 0.581µM* | 0.581µM* | -101.7* | 3.66µM*
Cc1ccc(S(=O)(=O)c2cn(Cc3ccccc3Cl)c3ccc(F)cc3c2=O)cc1 | . | . | 18.4µM* | 16.4µM* | . | .
COc1ccc(C(=O)N2CCC3(CCN(Cc4ccncc4)CC3)CC2)cc1 | . | . | -2.1% | ? | . | .
CN(Cc1ccccc1C(F)(F)F)C(=O)C1CCC(=O)N(CC2CCCCC2)C1 (stereo not drawn) | . | 2.9% | -23.5% | -12.5% | 8.5 | -2.2%
O=C(C[n+]1cccc(Br)c1)c1ccc(F)cc1 | . | . | -3.6% | 0.2% | . | .
CCN(CC)c1ccc(C(NC(C)=O)NC(C)=O)cc1 | 2.0% | 4.1% | 4.8% | 7.6% | 16.1 | 1.8%[9.24 µM]
COC(=O)c1ccccc1NC(=O)c1noc2c1CSc1ccccc1-2 | . | . | 27.0% | 18.7% | . | .
O=C(Cn1ncc2c1-c1ccccc1OC2)N1CCN(c2ccccc2)CC1 | . | . | -29.9% | 16.4µM* | . | .
CCOc1cc(N2CCOCC2)c(OCC)cc1NC(=O)COC(=O)c1c(C)noc1C | . | 3.9% | ? | ? | 4.4 | 1.2%
CCCCNC(=O)C1CCN(C(=O)N2CC(C)Oc3ccc(Cl)cc32)CC1 (stereo not drawn) | . | . | ? | 20.6µM* | . | .
ClN=C1C=CC=CC1=NCl | . | -11.8% | 16.4µM* | ? | 65.7 | 1.4%
COCC(=O)Nc1cc(C(=O)N2CCN(c3ccc(Cl)cn3)CC2)c2c(c1)nc(C1CCC1)n2C | . | . | -15.7%[9.04 µM] | -11.1% | . | .
COc1ccc(CN(C)C[C@H]2Oc3c(NC(=O)Nc4ccccc4)cccc3C(=O)N([C@H](C)CO)C[C@@H]2C)cc1 | -25.7% | -6.9% | 16.4µM* | 29.1µM* | -7.1 | -2.9%
Cn1nc(-c2ccccc2)c(CSc2ccccc2Cl)c1Cl | -14.8% | ? | ? | 10.3µM* | -18.2 | ?
